± gives the standard deviation.
Legend:
Settings in all cases: modulator concentration 10 µM
[1] = system: RAW-Dual (murine macrophage reporter line); test: NF-kB reporter (SEAP) activity fold change vs agonist alone; higher = enhanced NF-kB activity
Outline: (§1)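 In 384-well plates holding 50 000 RAW-Dual murine macrophage reporter cells per well, compound at 10 μM final was pre-incubated for 1 hour at 37 °C, after which a PRR agonist was added overnight. Supernatant SEAP read with QUANTI-Blue at 620 nm absorbance reported NF-κB, and Lucia luciferase read with QUANTI-Luc luminescence reported IRF. Fold change values come from dividing each reporter signal by the mean of agonist-only control wells on the same plate, averaged over replicate plates with propagated errors.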

[2] = system: RAW-Dual (murine macrophage reporter line); test: IRF reporter (Lucia luciferase) activity fold change vs agonist alone; higher = enhanced IRF activity
Outline: as §1

[3] = system: RAW-Dual (murine macrophage reporter line); test: viability score (confluency relative to resting cells, overnight) (fraction); higher = more viable, active = viable (0.7 or more)
Outline: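 In 384-well plates, RAW-Dual macrophages received compound at a final 10 μM overnight. Two confluency masks were then made with IncuCyte software from IncuCyte images of all imaged wells. The viability score is defined as confluency relative to resting cells. Passing the cutoff required both masks to lie above 70% of resting cells.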

[4] = agonist: CpG ODN 1826 0.5 ug/mL

Compound | NF-kB reporter [1, 4] | NF-kB reporter ([1]; agonist: LPS 0.1 ug/mL) | NF-kB reporter ([1]; agonist: MPLA […]) | IRF reporter ([2]; agonist: 3'3'-cGAMP 10 ug/mL) | IRF reporter ([2]; agonist: LPS 0.1 ug/mL) | IRF reporter ([2]; agonist: MPLA […]) | viability score [3]
COc1ccc(N(CC(=O)NCCc2ccc(OC)c(OC)c2)S(=O)(=O)c2ccc(OC)c(OC)c2)cc1 | 0.951 ± 0.083 | 0.994 ± 0.062 | 0.934 ± 0.12 | 1.01 ± 0.041 | 1.44 ± 0.18 | 1.2 ± 0.11 | 1.01 (active)
Cc1cc(OC2CN(C(=O)Cc3noc4ccccc34)C2)cc(=O)n1C1CC1 | 1.18 ± 0.072 | 1.08 ± 0.088 | 0.996 ± 0.043 | 0.919 ± 0.072 | 1 ± 0.061 | 0.957 ± 0.14 | 0.999 (active)
O=c1ncnc2[nH][nH]cc1-2 | 0.832 ± 0.071 | 0.865 ± 0.043 | 1.13 ± 0.13 | 0.979 ± 0.059 | 1.17 ± 0.07 | 1.31 ± 0.15 | 1.02 (active)
COc1cccc(N2CC(C(=O)NC3CCN(c4nccn5c(C)nnc45)CC3)CC2=O)c1 (stereo unspecified) | 1.03 ± 0.051 | 1.06 ± 0.092 | 0.955 ± 0.088 | 0.968 ± 0.049 | 1.17 ± 0.073 | 1.08 ± 0.11 | 1.01 (active)
N#CC(=Cc1ccc(-c2ccc(Cl)cc2)o1)C(N)=O | 0.783 ± 0.062 | 0.875 ± 0.14 | 1.13 ± 0.1 | 1.07 ± 0.049 | 1.43 ± 0.1 | 1.63 ± 0.18 | 1.02 (active)
CC(=O)Oc1ccc2c(C)c(Cl)c(=O)oc2c1C | 1.14 ± 0.24 | 1.01 ± 0.08 | 0.96 ± 0.1 | 0.93 ± 0.024 | 1.25 ± 0.19 | 1.19 ± 0.16 | 1.01 (active)
CC1ON(c2ccc(Cl)c(Cl)c2)C(=O)NC1=O (stereo unspecified) | 1.02 ± 0.13 | 0.886 ± 0.065 | 1.06 ± 0.11 | 1.03 ± 0.032 | 1.27 ± 0.2 | 1.49 ± 0.24 | 0.998 (active)
COc1ccc(NC(=O)CN2C(=O)c3cccc4cccc(c34)C2=O)cc1 | 0.966 ± 0.059 | 0.998 ± 0.087 | 0.938 ± 0.063 | 0.939 ± 0.033 | 1.2 ± 0.11 | 1.1 ± 0.12 | 1 (active)
COc1cc2nc(N3CCN(C(=O)C4CCCO4)CC3)nc(N)c2cc1OC.Cl (stereo unspecified) | 0.503 ± 0.069 | 0.98 ± 0.24 | 0.904 ± 0.054 | 0.913 ± 0.055 | 1.34 ± 0.31 | 1.07 ± 0.14 | 0.988 (active)
COc1ccc(CN(CCN(C)C)c2ccccn2)cc1.O=C(O)C=CC(=O)O | 0.857 ± 0.065 | 0.954 ± 0.051 | 1.01 ± 0.021 | 0.982 ± 0.054 | 0.915 ± 0.097 | 0.897 ± 0.07 | 1 (active)
COc1ccc(NC(=O)CN(c2ccc(F)cc2)S(C)(=O)=O)c(OC)c1 | 0.872 ± 0.073 | 0.896 ± 0.067 | 1.05 ± 0.099 | 0.921 ± 0.042 | 1.23 ± 0.089 | 1.35 ± 0.14 | 0.999 (active)
Cl.O=C1NCC2(CCN(CCc3ccccc3)CC2)O1 | 0.582 ± 0.028 | 0.641 ± 0.054 | 0.798 ± 0.082 | 0.672 ± 0.042 | 1.54 ± 0.26 | 1.78 ± 0.51 | 0.816 (active)
COCCCC/C(=N\OCCN)c1ccc(C(F)(F)F)cc1.O=C(O)/C=C\C(=O)O | 0.903 ± 0.072 | 0.902 ± 0.042 | 1.23 ± 0.15 | 0.829 ± 0.04 | 1.42 ± 0.083 | 1.67 ± 0.14 | 0.985 (active)

From the supplement of paper PMC10646978
